Growth data for 8 compounds are collected here from PubChem BioAssay (NCI).

Among the test systems are SR leukemia; RPMI-8226 leukemia; OVCAR-8 ovarian; OVCAR-5 ovarian; OVCAR-4 ovarian; SK-OV-3 ovarian; IGROV1 ovarian; OVCAR-3 ovarian; HS 578T breast; NCI/ADR-RES ovarian; T-47D breast; BT-549 breast; MDA-MB-435 melanoma; SW-620 colon; MCF7 breast; HCT-116 colon; HCC-2998 colon; KM12 colon.
What all share (assay): NCI-60 one-dose screen, 48 h (100 = growth as untreated, 0 = no growth, -100 = all killed)
What all share (conditions): 10 µM unless noted

The panel holds about 83,000 compounds, 20% with a hit somewhere; the sample as a whole holds those more often.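 Testing used 96-well plates and a 48-hour single-concentration exposure. Example: -40 means 40% of the starting cells died.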 Unmarked numbers belong to inactive results. Active and inactive are the calls of the source. Rule for the calls: active = growth percent below 10; inactive = the rest.

With `N#Cc1c(NC(=O)c2ccc(F)c(Cl)c2)sc2c1CCC(=O)C2`, the growth with SR leukemia is 0.0131% (active); in the test on RPMI-8226 leukemia, 0.133% (active); in the test on OVCAR-8 ovarian it was 16.6%; in the test on OVCAR-5 ovarian, -14.6% (active); in the test on OVCAR-4 ovarian it was -52% (active); with SK-OV-3 ovarian it was 25.8%. Also, the growth in the test on IGROV1 ovarian is -25.7% (active); in the test with OVCAR-3 ovarian, -47.3% (active); with HS 578T breast, -2.33% (active); in the test with NCI/ADR-RES ovarian, -11.8% (active); with T-47D breast it was -18.3% (active); in the test with BT-549 breast it was 2.09% (active). Besides, the growth in the test with MDA-MB-435 melanoma was -39.5% (active); in the test on SW-620 colon it was -24% (active); in the test on MCF7 breast it was 4.86% (active); with HCT-116 colon, 0.878% (active); in the test with HCC-2998 colon, 25.8%; with KM12 colon, 4.23% (active).

In the case of `O=S(=O)(NCCCNc1nccc(-n2cnc3ccccc32)n1)c1ccc(F)cc1`, the growth is 36.8% with SR leukemia; 57.7% with RPMI-8226 leukemia; 62.5% with OVCAR-8 ovarian; 98.6% in the test with OVCAR-5 ovarian; 44.2% in the test with OVCAR-4 ovarian; 85.1% with SK-OV-3 ovarian. In addition, the growth with IGROV1 ovarian was 91.8%; with OVCAR-3 ovarian it was 86.7%; in the test with HS 578T breast, 82.4%; in the test on NCI/ADR-RES ovarian, 64.3%; in the test on T-47D breast, 25.5%; in the test on BT-549 breast, 34.9%. Moreover, the growth is 64.6% in the test on MDA-MB-435 melanoma; 96.2% in the test with SW-620 colon; 63.7% in the test with MCF7 breast; 58.7% in the test with HCT-116 colon; 102% in the test with HCC-2998 colon; 48.9% in the test with KM12 colon.

As to `O=C(NCCCNc1cc(-c2cn(-c3ccccc3)nc2-c2cccc(O)c2)ccn1)Nc1ccc(F)cc1`, the growth was 17.4% in the test on SR leukemia; -31.1% (active) in the test on RPMI-8226 leukemia; 21.2% in the test with OVCAR-8 ovarian; 37.8% in the test with OVCAR-5 ovarian; 30.9% in the test with OVCAR-4 ovarian; 31.5% in the test with SK-OV-3 ovarian. Further, the growth in the test on IGROV1 ovarian was 19.2%; in the test with OVCAR-3 ovarian, 28.4%; in the test on HS 578T breast, -21.4% (active); in the test on NCI/ADR-RES ovarian, 20.9%; with T-47D breast, 11.3%; in the test with BT-549 breast, 22%. The growth is -39.5% (active) with MDA-MB-435 melanoma; 13.5% in the test on SW-620 colon; 10.8% in the test on MCF7 breast; 10.4% with HCT-116 colon; -60.3% (active) in the test on HCC-2998 colon; 2.62% (active) in the test on KM12 colon.

For the compound `CCCCCCNC(=O)Oc1ccc(/C(=C(/C)c2ccc(OC)cc2)c2ccc(OCCN3CCCC3)cc2)cc1`, the growth was 5.51% (active) with SR leukemia; 16.8% with RPMI-8226 leukemia; 86.6% in the test with OVCAR-8 ovarian; 81.5% with OVCAR-5 ovarian; 84.8% in the test on OVCAR-4 ovarian; 97.9% with SK-OV-3 ovarian. In addition, the growth was 65.7% in the test with IGROV1 ovarian; 89.8% in the test on OVCAR-3 ovarian; 83.7% in the test with HS 578T breast; 77% with NCI/ADR-RES ovarian; 59.7% with T-47D breast; 84.3% with BT-549 breast. Besides, the growth with MDA-MB-435 melanoma was 74.4%; in the test on SW-620 colon, 62.6%; with MCF7 breast, 18.2%; in the test with HCT-116 colon, 31.4%; in the test on HCC-2998 colon, 87.9%; with KM12 colon it was 82%.

Turning to `CN(C)CCn1c2ccc(N)cc2c2nc3ccccc3nc21`, the growth in the test on SR leukemia is 33.3%; with RPMI-8226 leukemia it was 24.6%; with OVCAR-8 ovarian it was 35.7%; in the test with OVCAR-5 ovarian, 41%; with OVCAR-4 ovarian, 53.5%; with SK-OV-3 ovarian it was 37.4%. For the same compound, the growth in the test on IGROV1 ovarian was 23.2%; with OVCAR-3 ovarian it was 37%; in the test on HS 578T breast, 76.2%; in the test on NCI/ADR-RES ovarian it was 28.1%; in the test on T-47D breast, 36.4%; with BT-549 breast, 85.5%. Besides, the growth is 38.4% in the test on MDA-MB-435 melanoma; 17.1% in the test with SW-620 colon; 9.61% (active) in the test with MCF7 breast; 11.3% in the test with HCT-116 colon; 45.9% in the test with HCC-2998 colon; 38.5% in the test with KM12 colon.

Turning to `O=[N+]([O-])c1ccc(-c2nnc(SCc3ccc(O)c4ncccc34)n2-c2ccccc2)cc1`, the growth is 40.6% in the test with SR leukemia; 17.8% with RPMI-8226 leukemia; 17.9% with OVCAR-8 ovarian; 73.9% in the test with OVCAR-5 ovarian; 50.6% in the test with OVCAR-4 ovarian; 30.6% in the test with SK-OV-3 ovarian. The growth is 30.6% with IGROV1 ovarian; 30.5% in the test with OVCAR-3 ovarian; 5.1% (active) in the test on HS 578T breast; 69% in the test on NCI/ADR-RES ovarian; 24.1% with T-47D breast; 20% with BT-549 breast. The growth in the test with MDA-MB-435 melanoma was 14%; in the test with SW-620 colon, 18.6%; with MCF7 breast it was 11.4%; with HCT-116 colon, 12.4%; with HCC-2998 colon, 41.9%; in the test with KM12 colon, 19.2%.

Consider `COc1cc2cc(Oc3ccc(NC(=O)Nc4cc(C(F)(F)F)cc(C(F)(F)F)c4)cc3)c(C)nc2cc1OCCN(C)C`, for which the growth in the test with SR leukemia is 121%; in the test with RPMI-8226 leukemia, 113%; in the test on OVCAR-8 ovarian, 113%; in the test with OVCAR-5 ovarian, 109%; in the test on OVCAR-4 ovarian, 104%; in the test on SK-OV-3 ovarian, 113%. Also, the growth in the test on IGROV1 ovarian is 104%; with OVCAR-3 ovarian, 120%; in the test with HS 578T breast, 101%; in the test on NCI/ADR-RES ovarian, 109%; in the test with T-47D breast it was 106%; in the test on BT-549 breast, 114%. The growth in the test with MDA-MB-435 melanoma is 106%; with SW-620 colon, 106%; with MCF7 breast, 93%; with HCT-116 colon it was 110%; with HCC-2998 colon it was 103%; with KM12 colon, 104%.

In the case of `Cc1nn(-c2ccc(Cl)cc2)c(C)c1N=Nc1ccc2oc(=O)ccc2c1`, the growth was 67.1% in the test on SR leukemia; 72.3% with RPMI-8226 leukemia; 56.9% in the test with OVCAR-8 ovarian; 104% in the test with OVCAR-5 ovarian; 34.4% with OVCAR-4 ovarian; 114% in the test with SK-OV-3 ovarian. Besides, the growth is 80.9% in the test with IGROV1 ovarian; 104% in the test on OVCAR-3 ovarian; 75.9% with HS 578T breast; 69.5% with NCI/ADR-RES ovarian; 45.9% with T-47D breast; 101% in the test with BT-549 breast. Further, the growth in the test on MDA-MB-435 melanoma was 85.4%; in the test with SW-620 colon, 94%; in the test with MCF7 breast it was 78.7%; with HCT-116 colon it was 66.5%; in the test on HCC-2998 colon, 105%; with KM12 colon, 90.3%.
